Measured values as given in PubChem BioAssay (Tox21).
Values without a mark were called inactive. Activity calls are given as the source filed them. Calls come from the whole dose curve; as a rule, active = well fitted activation curve with a large enough effect in the repeat runs; inconclusive = weak or mixed curves; inactive = flat fitted curve, though single readings scatter.

Assay: A CellTox Green Cytotoxicity Assay to monitor cytotoxicity in HepG2 cells - 0 hour (AID 1224882); note: nearly all actives have a fitted effect of over 35% in size
Settings: CellTox Green fluorescence; series mostly up to 76.8 µM; cytotoxicity: at the top concentration
Description: National Center for Advancing Translational Sciences [NCATS]
NIH Chemical Genomics Center [NCGC]
U.S. Environmental Protection Agency [EPA]
National Institutes of Environmental Health Sciences [NIEHS]
National Toxicology Program [NTP]
Cell-based models are critical for drug discovery. Determining the natural cytotoxic effects resulting from test compounds is an essential research activity. A CellTox Green Cytotoxicity Assay to monitor cytotoxicity in real time of continues cell culture during 40 hours of the compound treatment was used to screen Tox21 10K library compounds in HepG2 cells. CellTox Green Cytotoxicity Assay is a nonlytic, homogeneous, biofluorescent method to measure cytotoxicity in cell culture after experimental manipulation. The assay system uses a proprietary asymmetric cyanine dye that is excluded from viable cells but preferentially stains the dead cell's DNA. […] Viable cells produce no appreciable increases in fluorescence. Therefore, the fluorescence signal produced by the binding interaction with dead cell DNA is proportional to cytotoxicity.
The mixture of HepG2 cell suspension and reagents were dispensed at 600cells/6 ul/well in 1536-well tissue culture treated black solid bottom plates using a Multidrop dispenser. After the assay plates were incubated at a 37 C/5% CO2 incubator for 5 hours, 23 nL of compounds dissolved in DMSO, positive and negative controls was transferred to the assay plate by a pintool work station. The plates were incubated at 37 C for 40 hours. The fluorescence intensity were measured at 0h, 8h, 16h, 24h, 32h and 40h time points using ViewLux plate reader during compound treatment.
% is set by controls: 0 for no effect and ±100 for the full control effect; potency is the fitted concentration of half-maximal effect.

Row | Structure (SMILES) | cytotoxicity | Potency
1 | CCOCCn1c(C2CCN(CCc3ccc(C(C)(C)C(=O)O)cc3)CC2)nc2ccccc21 | -10.7% [at 35.3 µM] | 
2 | CC[C@H](NC(=O)c1cc(F)ccc1NS(=O)(=O)c1cccc2cccnc12)c1ccccc1 | 23.5% | 
3 | O=C(OCCOCCO)c1ccccc1Nc1cccc(C(F)(F)F)c1 | 1.35% [at 35.3 µM] | 
4 | Cc1cc(O)c2c(O)c3c(O)cccc3cc2c1 | -1.08% [at 35.3 µM] | 
5 | CO[Si](C)(OC)OC | -2.13% | 
6 | O=C(CCCN1CCN(c2ccc(F)cc2)CC1)NC1c2ccccc2CSc2ccccc21 (stereo not given) | 2.35% [at 35.3 µM] | 
7 | Cc1ccc(/C=N/n2c(-c3ccccc3)csc2=S)cc1 | 2.5% [at 35.3 µM] | 
8 | Cc1c(C(=O)NN2CCCCC2)nn(-c2ccc(Cl)cc2Cl)c1-c1ccc(Cl)cc1 | 3.22% [at 35.3 µM] | 
9 | O=C1OCCN1/N=C/c1ccc([N+](=O)[O-])o1 | -15.3% [at 35.3 µM] | 
10 | CCCCC/C(=C\c1ccccc1)CO | -5.51% | 
11 | CC(CCO)CCc1ccccc1 (stereo not given) | 2.37% | 
12 | CCCCCCCC/C=C\CCCCCCCC(=O)OC | -5.47% | 
13 | CC1(C)O[C@@H]2C[C@H]3[C@@H]4CCC5=CC(=O)C=C[C@]5(C)[C@H]4[C@@H](O)C[C@]3(C)[C@]2(C(=O)CO)O1 | 0.552% [at 35.3 µM] | 
14 | CC(=O)Oc1ccc(C(=C2CCCCC2)c2ccc(OC(C)=O)cc2)cc1 | -20.8% [at 35.3 µM] | 
15 | COc1cc2[nH]c(=O)[nH]c(=O)c2cc1OC | -17.5% [at 35.3 µM] | 
16 | CC[C@@H]([C@H](C)O)n1ncn(-c2ccc(N3CCN(c4ccc(OC[C@@H]5CO[C@@](Cn6cncn6)(c6ccc(F)cc6F)C5)cc4)CC3)cc2)c1=O | 1.99% [at 35.3 µM] | 
17 | CCCCOC(=O)CCS | -3.83% | 
18 | C[C@]12CCC(=O)C=C1C=C[C@@H]1[C@@H]2CC[C@@]2(C)[C@H]1CC[C@@]21CCC(=O)O1 | -2.49% [at 35.3 µM] | 
19 | COc1cc2ncnc(Nc3ccc(F)c(Cl)c3)c2cc1OCCCN1CCOCC1 | -3.18% [at 35.3 µM] | 
20 | O=C(CCCN1CCC(O)(c2ccc(Br)cc2)CC1)c1ccc(F)cc1 | -11.6% [at 35.3 µM] | 

Row | Structure (SMILES) | cytotoxicity | Potency
21 | C[C@@H]1C[C@H]2[C@@H]3CCC4=CC(=O)C=C[C@]4(C)[C@@]3(F)[C@@H](O)C[C@]2(C)[C@@]1(O)C(=O)CO | 10.4% | 
22 | CC(C)(CCl)c1ccccc1 | -5.22% | 
23 | CCCOCCOCCO | -0.36% | 
24 | O=c1[nH]c2ccc(S(=O)CCN3CCC(Cc4ccc(F)cc4)CC3)cc2o1 (stereo not given) | -1.7% | 
25 | CNC(=S)NC | 0.668% | 
26 | CC(=O)[C@H]1CC[C@H]2[C@@H]3C[C@H](C)C4=CC(=O)CC[C@]4(C)[C@H]3[C@@H](O)C[C@]12C | 1.62% [at 35.3 µM] | 
27 | COc1ccc(C(=O)c2cccc(O)c2)c(OC)c1 | -4.15% | 
28 | COC(OC)(C(=O)c1ccccc1)c1ccccc1 | -0.152% | 
29 | C/C=C(\C)C(=O)OCCC(C)CCC=C(C)C (stereo not given) | 0.108% | 
30 | COc1ccc(CCC(=O)c2c(O)cc(O[C@@H]3O[C@H](CO)[C@@H](O)[C@H](O)[C@H]3O[C@@H]3O[C@@H](C)[C@H](O)[C@@H](O)[C@H]3O)cc2O)cc1O | -1.6% | 
31 | CC(CCc1ccc2c(c1)OCO2)NN (stereo not given) | 0.697% [at 35.3 µM] | 
32 | [O]=[Bi] | 1.27% [at 6.97 µM] | 
33 | CC1=CC(=O)CC(C)(C)C1(O)/C=C/C(C)=C\C(=O)O (stereo not given) | 2.33% | 
34 | CC1=C(/C=C/C(C)=C\C=C\C(C)=C\C(=O)O)C(C)(C)CCC1 | 1.67% | 
35 | Nc1c(I)cc(I)c(C(=O)N(CCC(=O)O)c2ccccc2)c1I | 4.27% [at 35.3 µM] | 
36 | c1cnc2c(n1)CCCC2 |  | 24.5 µM (active)
37 | CN(C(=O)C(Cl)Cl)c1ccc(OC(=O)c2ccco2)cc1 | 0.35% [at 35.3 µM] | 
38 | CCCCCCCCCCCC[N+](C)(C)CC(=O)[O-] | 2.53% | 
39 | Cc1cnc(C)c(C)n1 | 12% | 
40 | Nc1ccc(C(=O)OCCCOC(=O)c2ccc(N)cc2)cc1 | 3.17% | 
